Bead autofluor: counter-screen for toxin protease inhibitors: compound fluorescence; fluorescence intensity (concentration not given with the values); actives 3.1% (n = 360,000); AID 624483; compound autofluorescence counterscreen, microsphere flow cytometry; hits give high values; in the data active = fluorescence intensity above about 16000; inconclusive = no clear call, values can overlap the other calls
BoNT F protease: BoNT F light chain protease inhibition; actives 0.22% (n = 360,000); AID 588497; Multiplex microsphere protease cleavage assay, flow cytometry; inhibition, % at 10 µM; in the data active = inhibition above about 35%, passing the limit was not always enough; inconclusive = no clear call, values can overlap the other calls; also: plate controls were buffer without enzyme for full effect and enzyme alone for no effect
BoNT-A LC inh2: blocks Botulinum neurotoxin A light chain protease; inhibition, % at 10 µM; multiplex microsphere protease substrate cleavage, flow cytometry; AID 588499; actives 0.17% (n = 360,000); in the data active = inhibition above about 30%; inconclusive = no clear call, values can overlap the other calls; also: plate controls were buffer without enzyme for full effect and enzyme alone for no effect
Anthrax LF prot: blocks Bacillus anthracis lethal factor protease | inhibition, % at 10 µM | multiplex microsphere protease cleavage assay, LF | AID 588501 | P15917 | actives 0.12% (n = 360,000); in the data active = inhibition above about 30%; inconclusive = no clear call, values can overlap the other calls; also: plate controls were buffer without enzyme for full effect and enzyme alone for no effect
Target sequence (P15917 whole entry, looked up): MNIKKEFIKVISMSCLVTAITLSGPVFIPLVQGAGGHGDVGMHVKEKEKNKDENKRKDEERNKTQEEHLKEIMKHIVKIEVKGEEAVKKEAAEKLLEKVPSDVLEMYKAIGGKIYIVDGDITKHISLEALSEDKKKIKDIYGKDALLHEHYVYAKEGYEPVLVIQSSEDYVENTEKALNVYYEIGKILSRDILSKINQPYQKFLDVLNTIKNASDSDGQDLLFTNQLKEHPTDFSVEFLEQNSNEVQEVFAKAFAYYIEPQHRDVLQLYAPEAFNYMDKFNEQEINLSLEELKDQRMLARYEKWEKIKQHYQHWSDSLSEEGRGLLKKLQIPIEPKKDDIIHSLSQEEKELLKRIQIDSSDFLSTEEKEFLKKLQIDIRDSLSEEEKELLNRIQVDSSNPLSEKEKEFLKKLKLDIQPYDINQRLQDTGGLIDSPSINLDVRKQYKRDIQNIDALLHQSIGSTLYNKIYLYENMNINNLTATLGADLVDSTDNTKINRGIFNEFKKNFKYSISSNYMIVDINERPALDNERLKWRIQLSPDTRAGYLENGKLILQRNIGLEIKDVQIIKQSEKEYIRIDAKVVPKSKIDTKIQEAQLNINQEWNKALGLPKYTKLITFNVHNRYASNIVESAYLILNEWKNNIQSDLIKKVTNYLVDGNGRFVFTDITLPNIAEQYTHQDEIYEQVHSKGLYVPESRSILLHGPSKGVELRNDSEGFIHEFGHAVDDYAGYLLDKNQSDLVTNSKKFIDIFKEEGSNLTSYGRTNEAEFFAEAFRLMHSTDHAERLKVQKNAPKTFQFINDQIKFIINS
FBA Mtb inh: Mtb fructose-bisphosphate aldolase inhibition; P9WQA3; purified M. tuberculosis FBA, fluorescence read-out; inhibition, % at 1 µM; actives 2.3% (n = 360,000);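 also: 0% = vehicle and 100% = reference inhibitor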
GDH-TPI counter-1: counter-screen for M. tuberculosis FBA inhibitors: GDH-TPI coupled enzymes. GDH-TPI coupled enzyme counterscreen, NADH absorbance. inhibition, % at 4.8 µM. actives 1.2% (n = 360,000). AID 588335; in the data active = inhibition above about 30%;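 also: 0% = DMSO wells and 100% = wells lacking the enzyme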
Mtb FBA inh conf: Mtb FBA inhibition, confirmed | purified M. tuberculosis FBA, fluorescence read-out | shares compounds with FBA Mtb inh | inhibition, % at 1 µM | actives 78% (n = 5,600) | AID 651616;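 also: 0% = vehicle wells and 100% = reference inhibitor wells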
GDH-TPI counter-2: counter-screen for M. tuberculosis FBA inhibitors: GDH-TPI coupled enzyme inhibition | shares compounds with FBA Mtb inh | GDH-TPI coupled enzyme counterscreen, fluorescence | inhibition, % at 1 µM | actives 81% (n = 5,600); in the data active = inhibition above about 10%
Active calls of the source: *; i = inactive; ? = inconclusive; . = not tested or not shown; + = active, no number. In the library only some 6.6% were active in any assay of this set; here they are far more common. Rule as the data show it, unless noted: active = inhibition above about 27%; inactive = the rest.

SMILES	Bead autofluor	BoNT F protease	BoNT-A LC inh2	Anthrax LF prot	FBA Mtb inh	GDH-TPI counter-1	Mtb FBA inh conf	GDH-TPI counter-2
CC(C)CNC(=O)c1c(N)n(Cc2ccc3c(c2)OCO3)c2nc3ccccc3nc12	3806	4	23	8	27*	12	79*	66*
COc1cc(C(C(=O)NC2CCCCC2)N(C(=O)Cc2c[nH]c3ccccc23)c2ccccc2C)cc(OC)c1OC (centres undefined)	2433	-4	0	-2	0	6	.	.
COc1cc(CCC(=O)NCc2ccc(F)cc2)cc(OC)c1OC	4082	?	0	-6	33*	2	54*	47*
C/C=C(\C)C(=O)OC(C)(C)[C@@H]1Cc2cc3ccc(=O)oc3cc2O1	3570	1	0	-12	93*	10	157*	114*
COc1ccc(C(=O)NCCCn2ccnc2)cc1	4110	?	0	-5	-7	-10	.	.
N#Cc1nc(-c2ccccc2)oc1NCCN1CCCCC1	9712	2	0	-10	81*	-9	67*	68*
O=C(O)CCCCCNS(=O)(=O)c1ccc2c3c(cccc13)C(=O)N2	3495	-21	6	-6	40*	10	90*	67*
Cc1ccn2cc(CCNC(=O)CC(C)(C)C)nc2c1	3208	6	0	1	27*	-2	45*	29*
COc1ccc(NC(=O)N2CCC(c3nc(-c4cccs4)no3)CC2)cc1	9612	6	1	-4	-1	2	.	.
Cc1ccc(F)c(NC(=S)Nc2cccc3ccccc23)c1	4948	-14	-5	-4	46*	7	55*	50*
O=C(NCC1CCCO1)C1CCCN(Cc2cnn(-c3ccccc3)c2-n2cccc2)C1 (centres undefined)	2832	3	0	0	-1	-1	.	.
CCNC(=O)C1CCCN(C(=O)c2ccc(OC(F)F)cc2)CC1 (centres undefined)	4292	-3	-1	0	-1	-8	.	.
CCN(CC(=O)NCc1cccs1)C(=O)/C=C/c1cc(OC)ccc1OC	3311	-11	-1	2	37*	21	155*	115*
COc1ccc(C2/C(=C(\O)c3cc(C)ccc3C)C(=O)C(=O)N2CCN(C)C)cc1OC (centres undefined)	4507	-4	0	5	3	12	.	.
COc1ccc2cc3cc(C(=O)NCCc4ccc(OC)c(OC)c4)oc3nc2c1	.	.	.	.	31*	45*	54*	46*
COC(=O)c1ccc(-c2nc(CN3CCC(C(=O)N4CCOCC4)CC3)c(C)o2)cc1	5359	6	3	-1	48*	-3	47*	37*
Oc1ccc(C=Nc2cccc3ccccc23)c(O)c1	3199	7	1	7	62*	9	132*	122*
O=C1NC(=O)c2cc(NC(=O)C3CCCCC3)ccc21	9430	4	0	3	44*	-6	132*	88*
N#C/C(=C\c1ccc(O)c(O)c1)C(=O)Nc1cccc2ncccc12	5240	-11	-2	-1	6	5	.	.
CC1(C(=O)N(CC(=O)NC2CCCC2)Cc2ccc(Cl)cc2)CC(=O)N=C2C=CC=CN21 (centres undefined)	3096	-5	-1	3	89*	10	+	+
Cc1ccc(Cn2ccc(NC(=O)c3cc(-c4ccccc4)on3)n2)cc1	8729	-12	?	-4	2	22	.	.
O=C(O)c1ccc(Nc2c3ccccc3nc3ccccc23)cc1	3531	-24	2	-5	98*	-1	+	+
COCc1cc(=O)n2[nH]c(-c3cccc(Br)c3)cc2n1	2685	0	0	0	9	-5	.	.
COc1ccc(C2CC(c3ccccc3Br)=NN2c2ccc(S(N)(=O)=O)cc2)cc1 (centres undefined)	3739	-7	0	-10	46*	12	154*	77*
Oc1ccc(-c2nccs2)cc1	3681	2	0	2	47*	18	108*	86*
SMILES	Bead autofluor	BoNT F protease	BoNT-A LC inh2	Anthrax LF prot	FBA Mtb inh	GDH-TPI counter-1	Mtb FBA inh conf	GDH-TPI counter-2
O=c1cc(-c2ccc(F)cc2)oc2ccccc12	2626	-10	-1	-2	-1	9	.	.
Oc1ccc(-c2nc(-c3ccc(F)cc3)c(-c3ccncc3)[nH]2)cc1	4366	-12	-1	-3	2	19	.	.
CC(C)CC1NC(=O)c2cc3ccccc3cc2-n2c1nc1ccc(F)cc1c2=O (centres undefined)	3817	-6	0	-4	3	14	.	.
CC(=O)N1CCN(c2cc3c(cc2F)c(=O)c(C(=O)O)cn3C2CC2)CC1	4329	-1	0	-2	30*	1	187*	140*
CN(CCO)c1ccc2c(c1)OC[C@@H](Cc1ccccc1)NS2(=O)=O	5183	-5	1	-5	.	.	.	.
CCOC(=O)N1CCN(CC(O)COc2ccc(C)c(C)c2)CC1 (centres undefined)	3147	-4	-1	4	0	-6	.	.
CCn1cc(C(=O)NCc2ccc3c(c2)OCO3)c(=O)c2cc(S(=O)(=O)N(C)C)ccc21	9237	3	1	-2	1	8	.	.
COc1cc(/C=N/NC(=O)C(N)=O)cc(OC)c1O	3207	0	0	-6	51*	14	+	+
COC(=O)c1ccc2ccn(CC(=O)NC(C)C)c2c1	10398	-1	0	1	85*	-4	191*	143*
N#C/C(=N\Nc1ccc(Cl)cc1)C(N)=S	4326	6	1	5	-18	4	.	.
CNC(=S)NNC(=O)c1c(C)nc2cc(C)ccn12	5583	-3	0	3	0	11	.	.
COCCNc1oc(/C=C/c2cccc(OC)c2)nc1S(=O)(=O)c1ccccc1	2985	-1	-1	-4	47*	32*	123*	89*
COC(=O)[C@@]12CCCCN1[C@H](c1ccc(-c3cccc(Cl)c3)c(OC)c1)[C@H]1C(=O)N(C)C(=O)[C@H]12	4200	-2	0	-1	0	8	.	.
O=C(O)CCc1ccc(-c2ccccc2)n1NC(=O)c1cccs1	3490	-4	-2	-5	7	2	.	.
COc1ccc(/C=C/C(=O)Nc2ccccc2Cl)cc1S(=O)(=O)N1CCOCC1	3559	2	-1	-7	5	13	.	.
CCOC(=O)NN1C(=O)c2ccccc2NC1c1ccc(OC)cc1 (centres undefined)	7722	-4	-1	-1	40*	9	140*	119*
O=C(CCc1nc2ccccc2s1)Nc1cccnc1	4261	-20	1	-4	1	9	.	.
Cc1ccc(S(=O)(=O)N2CCC(C(=O)NNC(=O)c3ccccc3O)CC2)cc1C	5117	-1	2	11	30*	-4	+	+

Screens: PubChem BioAssay, several laboratories
